The results in this text go back to PubChem BioAssay AID588354 (The Scripps Research Institute Molecular Screening Center, 2011).

Out of some 360,000 compounds screened, about 430 (0.12%) were called active. What follows is part of a selection rich in actives, with near analogues and random picks from the rest. Unmarked numbers belong to inactive results.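 The calls were made as follows: active = inhibition above the campaign mean plus 3 SD, with each screening campaign given its own cutoff (cut at about 60% in these data); inactive = the rest.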

For the test, the target named is Nuclear receptor coactivator 1 (Homo sapiens) (UniProt Q15788). The test is described as follows: SRC1 coactivator transcriptional activity inhibitors, primary screen, cell-based, luminescence (AID 588354).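 Also: 0% = DMSO treated cells and 100% = gossypol at 36 µM.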 To be noted: HEK293 GAL4-SRC1 luciferase reporter, at 3.6 µM, active compounds read high. (In general: Reporter assays use an easily measured gene product as a stand-in for the process of interest.)
Nuclear receptor coactivator 1 (Homo sapiens), sequence (Q15788 whole entry, looked up, the tested form may be a part): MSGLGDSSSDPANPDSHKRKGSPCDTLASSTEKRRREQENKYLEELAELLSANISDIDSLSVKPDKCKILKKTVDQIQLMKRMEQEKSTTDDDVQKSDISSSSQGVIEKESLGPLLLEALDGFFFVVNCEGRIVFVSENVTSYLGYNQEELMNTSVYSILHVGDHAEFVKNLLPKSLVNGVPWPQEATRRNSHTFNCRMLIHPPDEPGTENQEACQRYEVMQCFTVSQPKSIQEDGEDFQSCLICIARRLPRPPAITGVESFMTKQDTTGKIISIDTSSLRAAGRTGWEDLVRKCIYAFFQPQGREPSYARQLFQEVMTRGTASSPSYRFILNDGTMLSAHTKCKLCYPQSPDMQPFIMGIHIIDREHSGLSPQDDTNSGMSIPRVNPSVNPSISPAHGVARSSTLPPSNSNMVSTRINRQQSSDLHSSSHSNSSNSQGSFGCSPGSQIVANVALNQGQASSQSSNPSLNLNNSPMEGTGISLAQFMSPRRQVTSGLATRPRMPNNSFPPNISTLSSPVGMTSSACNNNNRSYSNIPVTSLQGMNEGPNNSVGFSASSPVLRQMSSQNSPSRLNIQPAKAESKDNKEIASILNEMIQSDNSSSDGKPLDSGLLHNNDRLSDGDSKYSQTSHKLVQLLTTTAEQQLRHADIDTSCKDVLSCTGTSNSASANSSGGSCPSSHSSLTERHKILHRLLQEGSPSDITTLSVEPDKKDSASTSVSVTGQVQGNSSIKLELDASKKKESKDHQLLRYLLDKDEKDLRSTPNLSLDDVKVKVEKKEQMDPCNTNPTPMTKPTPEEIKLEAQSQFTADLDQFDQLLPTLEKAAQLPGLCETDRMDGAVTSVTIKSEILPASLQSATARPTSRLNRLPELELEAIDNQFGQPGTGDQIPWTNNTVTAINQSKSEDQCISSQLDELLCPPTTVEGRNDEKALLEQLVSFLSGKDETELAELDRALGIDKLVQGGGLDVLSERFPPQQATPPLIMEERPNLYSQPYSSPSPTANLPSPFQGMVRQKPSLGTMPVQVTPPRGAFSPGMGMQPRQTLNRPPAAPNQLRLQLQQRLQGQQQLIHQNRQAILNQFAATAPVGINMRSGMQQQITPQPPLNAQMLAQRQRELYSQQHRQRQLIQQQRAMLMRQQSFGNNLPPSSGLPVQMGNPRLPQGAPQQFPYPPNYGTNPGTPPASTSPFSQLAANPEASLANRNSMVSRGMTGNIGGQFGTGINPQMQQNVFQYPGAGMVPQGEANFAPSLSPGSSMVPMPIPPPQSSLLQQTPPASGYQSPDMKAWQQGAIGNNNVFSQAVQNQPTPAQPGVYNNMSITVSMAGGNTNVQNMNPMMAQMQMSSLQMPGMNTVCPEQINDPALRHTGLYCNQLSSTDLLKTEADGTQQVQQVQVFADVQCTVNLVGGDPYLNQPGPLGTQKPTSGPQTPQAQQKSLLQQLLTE
With `COCOc1cc(O)c(C(=O)/C=C/c2ccc(OCOC)c(OCOC)c2)c(OCOC)c1`, the inhibition (commonly the relative decrease from the control value, in per cent) is -3.45%.
As for `S=C(Cc1ccc(Cl)cc1)N1CCOCC1`, the inhibition was -5.3%.
`CCc1ccnc(NS(=O)(=O)c2ccc3c(c2)OCCO3)c1`: the inhibition is -6.15%.
Turning to `COc1ccc(C2=Nn3c(nnc3-c3ccccc3OC)SC2)cc1OC1CCCC1`, the inhibition is -15.9%.
Next, `CC1(NC(=O)CCS(=O)(=O)c2ccc(Cl)cc2)CCS(=O)(=O)C1` (configuration not stated): -3.53%; `CCN(CC)C(=O)[C@H]1C[C@H](CC(=O)NCC23CC4CC(CC(C4)C2)C3)C(=O)N2CCc3c([nH]c4cc(CCC(=O)N(C)C)ccc34)[C@]12C`: 4.03%; `CC(=O)c1cccc(NC(=O)N2CCCC2C(=O)NCCC(C)C)c1` (configuration not stated): -16%.
Take `O=C(Nc1cc(S(=O)(=O)N2CCOCC2)ccc1N1CCOCC1)c1c(F)cccc1Cl`: the inhibition is 4.42%.
Regarding `O=C(Nc1cc(-c2ccccc2)nn1-c1ccccc1F)c1ccc([N+](=O)[O-])cc1`, the inhibition is -16.9%.
Next, `CSc1ncccc1C(=O)Nc1cccc(S(=O)(=O)N2CCOCC2)c1`: -16.1%.
Next, `CC(C)CCNC(=O)C(C)N(C(=O)Cn1nnc(-c2ccc(F)cc2)n1)C1CCCC1` (configuration not stated): 5.49%; `Cc1cc(C)cc(NC(=O)CSCc2cnn(-c3ccccc3)c2-n2cccc2)c1`: 0.69%.
In the case of `Cc1ccsc1C(=O)OCC(=O)NCCc1ccccc1`, the inhibition was -29.4%.
Next, `Cc1ccc(NC(=O)CN2CCC3(O)CCCCC3C2c2ccc3c(c2)OCO3)c(C)c1` (configuration not stated): 5.71%.
Next, `O=C(CC(O)(C(F)(F)F)C(F)(F)F)Nc1ccc(Cl)c(Cl)c1`: 71.9% (active).
Next, `CCOC1=C2CN(S(=O)(=O)c3ccc(C)cc3)[C@H](c3cccs3)C[C@H]2[C@H]2C(=O)N(c3ccccc3)C(=O)[C@H]2C1`: 0.21%; `O=C(c1cccc(-n2cccc2)c1)N1CCN(S(=O)(=O)c2ccc(F)cc2)CC1`: -2.17%.
For `Brc1ccc2ncnc(NCc3cccnc3)c2c1`, the inhibition was 66.1% (active).
Next, `O=C(Cc1ccccn1)c1ccc(O)cc1O`: -0.25%; `CCOc1ccc(S(=O)(=O)N2CCN(C(=O)c3oc4ccccc4c3C)CC2)cc1`: -3.94%.
Regarding `COc1cc2c3c(c1)/C(=C1/SC(=S)NC1=O)C(=O)N3C(C)(C)C=C2C`, the inhibition is -18%.
Next, `O=C(O)c1n[nH]nc1-c1ccccc1`: 10.2%; `Cc1ccc(CSCC2Nc3ccc(C(=O)N4CCN(c5ccc(F)cc5)CC4)cc3NC2=O)cc1` (configuration not stated): 2.74%.
Next, `CN(C)S(=O)(=O)c1ccc(Oc2ccc(S(=O)(=O)N(C)C)cc2)cc1`: 21.5%; `C=CCn1c(SCc2cc(C(=O)OC)c(C)o2)nnc1-c1ccncc1`: -8.14%.
Next, `COc1ccc(NC(=O)CN(C)C(=O)CNC(=O)C2CCCCC2)cc1`: 6.97%; `CC1CCCCC12NC(=O)N(CC(=O)N1CCN(c3ccccc3)CC1)C2=O` (configuration not stated): 1.99%.
As for `O=C(CCc1ccc(S(=O)(=O)N2CCOCC2)cc1)Nc1ccc2ccccc2c1`, the inhibition is -5.83%.
Next, `Clc1ccc2nc(CSc3ccccc3)cn2c1`: -91.3%.
Next, `CC1CCCN(CCOCCOc2ccccc2-c2ccccc2)C1` (configuration not stated): 9.99%.
Take `O=C(Nc1cc2c3c(c1)C1CCCC1CN3CC1CCCC21)c1ccc([N+](=O)[O-])cc1` (configuration not stated): the inhibition is -2.56%.
Next, `O=C(Nc1cccc2c1CCCC2)C1CCN(C(=O)NC2CCCCC2)CC1`: 3.24%; `CCn1nc(NC(=O)c2ccco2)c2cc3ccc(C)cc3nc21`: 5.64%; `COC(=O)c1ccc(NC(=O)CSc2nncc3ccc(OC)c(OC)c23)cc1`: -23.3%.
Next, `CC1(C)CC(N2CCN(C(c3ccccc3)c3ccccc3)CC2)=CC(=[N+]2CCCCC2)C1`: 77% (active); `COCCCC1CCN(C(=O)C2CCC(=O)N(C3CCCCCC3)C2)CC1` (configuration not stated): 2.7%; `COc1ccc(OC)c(S(=O)(=O)Nc2cccc(-c3ccc4nncn4n3)c2)c1`: -20.7%.
Next, `CC(C)CN(C(=O)CSc1nncn1C)C1CCS(=O)(=O)C1` (configuration not stated): 14%; `O=c1ccc2c(-c3ccccc3S(=O)(=O)O)c3ccc(O)c(O)c3oc-2c1O`: 13.4%; `c1ccc2cc3c(NCCN4CCOCC4)ccnc3cc2c1`: 61.6% (active).
In the case of `COc1ccc(CN2CCC(c3nc4ccc(Cl)cc4[nH]3)CC2)cc1`, the inhibition is 2.53%.
On to `O=C(CCCN=C1NS(=O)(=O)c2ccccc21)OCC(=O)c1ccc(F)c(F)c1`, for which the inhibition was -0.01%.
For `c1cnc(NC2C3CC4CC(C3)CC2C4)nc1` (configuration not stated), the inhibition is -13.6%.
Next, `CCSc1sc(CC)cc1C=O`: -14.9%.
Next, `COc1ccc(Nc2ncnc3ccc(Br)cc23)c(OC)c1`: 81.9% (active); `COC(=O)c1ccc(N2CCOCC2)c(NC(=O)c2ccc(Br)o2)c1`: 3.93%; `O=C(COC(=O)C1CCN(S(=O)(=O)c2ccc3c(c2)OCCO3)CC1)Nc1ccccc1OC(F)F`: 6.03%.
Next, `COCC1CCCN(Cc2nc(-c3ccc4c(c3)OCO4)no2)C1` (configuration not stated): -70.5%; `CC1=C(C(=O)N(C)C)C(c2ccccc2OC(F)F)NC(=O)N1` (configuration not stated): 4.69%; `CC(=O)Nc1ccc(C(=O)Nc2cc(S(=O)(=O)N3CCOCC3)ccc2N2CCOCC2)cc1`: -2.37%.
As for `O=C(CCNC(=O)c1ccc([N+](=O)[O-])cc1)Nc1ccccc1N1CCOCC1`, the inhibition was -16.9%.
Next, `COc1ccc2c(c1)c(=Cc1ccc(N(C)C)cc1)c1cc(-c3ccccc3)[n+](C)n12`: 64.1% (active).
Next, `CC(OC(=O)c1ccc(-n2cnnn2)cc1)C(=O)NCc1ccccc1` (configuration not stated): -1.03%; `Cc1nc(COc2cc3oc(=O)cc(C)c3cc2Cl)cs1`: -6.18%; `CC(C)(C)c1ccc(Oc2ccc(N)cc2)cc1`: 74% (active).
Next, `COc1cccc(OCc2cc(/C=N/NC(=O)c3nc(Cl)c(Cl)c(N)c3Cl)ccc2OC)c1`: -14.2%; `CCOc1cc(CNCc2ccccn2)ccc1OCC(=O)NC(C)(C)C`: 10.8%.
